ATXN2 expr inh = ATXN2 expression inhibition. HEK-293 ATXN2-luciferase reporter, luminescence, 24 h. Potency, µM (doses to about 57 µM), for the others: at the top dose activity change, negative = inhibition, usual class: inhibitors. 360,000 compounds, 0.72% hits. AID 1745845; further: potency means the concentration at half of the fitted maximal effect; on the % scale 0 is the no-effect control and ±100 the full control effect; nearly all actives have a fitted effect of over 55% in size
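qHTS (up to 57 uM final) was run with 24 h compound exposure of reporter cells at 37 °C. Each well was multiplexed: SteadyGlo luminescence measured ATXN2-luciferase expression after a fluorogenic Gly-Phe-AFC viability readout (25 uM final).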
IDH1 R132H inh = blocks human mutant IDH1 R132H enzyme. O75874. Potency, µM (series often up to 76.6 µM), for the others: at the highest dose activity change, negative = inhibition, most hits filed as inhibitors. 390,000 compounds, 0.093% hits. IDH1-R132H enzyme, NADPH consumption, diaphorase/resazurin fluorescence; further: potency means the concentration at half of the fitted maximal effect; on the % scale 0 is the no-effect control and ±100 the full control effect; nearly all actives have a fitted effect of over 65% in size
Target sequence (O75874 whole entry R132H, stated change not applied): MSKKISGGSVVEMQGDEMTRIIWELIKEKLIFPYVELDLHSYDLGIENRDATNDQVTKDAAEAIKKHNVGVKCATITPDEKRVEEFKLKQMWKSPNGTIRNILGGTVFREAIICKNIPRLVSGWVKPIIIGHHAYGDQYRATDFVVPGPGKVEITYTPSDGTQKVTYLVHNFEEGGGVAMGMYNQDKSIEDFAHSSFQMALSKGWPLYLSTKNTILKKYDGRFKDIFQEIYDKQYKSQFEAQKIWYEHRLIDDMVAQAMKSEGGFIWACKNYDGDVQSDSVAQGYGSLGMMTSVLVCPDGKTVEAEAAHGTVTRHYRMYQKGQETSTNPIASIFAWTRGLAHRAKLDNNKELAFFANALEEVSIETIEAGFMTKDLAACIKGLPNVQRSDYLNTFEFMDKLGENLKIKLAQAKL
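IDH1-R132H (0.5 ug/mL dispensed) in pH 7.5 Tris buffer was preincubated 30 min with compound, then given a substrate mix of 0.016 mM NADPH and 2 mM alpha-KG for 80 min at room temperature; remaining NADPH was read by diaphorase/resazurin fluorescence.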
HepG2 viability = counter-screen for TGF-b inhibitors: cytotoxicity in HepG2 cells. AID 588856. Potency, µM (doses to about 46.1 µM), without a hit: at the top dose activity change, negative = cytotoxicity, most hits filed as cytotoxic. 410,000 compounds, 0.76% hits. HepG2 CAGA-GFP viability, ATP luminescence, 18 h; further: potency means the concentration at half of the fitted maximal effect
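HepG2 CAGA-GFP cells (1000/well, DMEM with 1% FBS) received compound, then TGF-beta at 500 pg/mL final, and were incubated 18 hours at 37 degrees C. Viability was read by CellTiter-Glo luminescence. Media-only wells were set as complete cell-killing and DMSO as no toxicity.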
LDHA inh = inhibitors of human lactate dehydrogenase A. purified LDHA, NADH/diaphorase-resazurin fluorescence; active compounds read low. activity change, % (values are at about 110 or 230 µM). 480,000 compounds, 0.15% hits; in the data active means activity change below about -30%; inconclusive means mostly about -25% to -30%;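 further: plate controls were DMSO wells for no effect and wells without enzyme for full effect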
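Human LDH5 at 2 nM final in Tris HCl pH 7.4 with 0.06 mM NADH and 0.2 mM pyruvate, reacted 5 minutes at room temperature. Remaining NADH coupled via diaphorase/resazurin; resorufin fluorescence read at 0 and 20 minutes, normalized to enzyme-free and DMSO wells.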
S2 tox = viability counter-screen for ATXN expression inhibitors; 400,000 compounds, 0.49% hits; S2 cells (HEK-293 line with an ATXN2-luciferase reporter) viability, CellTiter-Fluor protease fluorescence, 24 h; Potency, µM (titrated, usually from 56.7 µM), usual class: cytotoxic; further: potency means the concentration at half of the fitted maximal effect; nearly all actives have a fitted effect of over 40% in size
TGFb SMAD3 inh = TGF-b pathway inhibition; HepG2 CAGA-GFP TGF-b/SMAD3 reporter, GFP fluorescence, 18 h; TGF-beta stimulated, 500 pg/mL final; Potency, µM (series often up to 46.1 µM), inactives show top-dose activity, negative = inhibition, actives largely listed as inhibitors; 410,000 compounds, 1.2% hits; further: potency means the concentration at half of the fitted maximal effect; on the % scale 0 is the no-effect control and ±100 the full control effect; nearly all actives have a fitted effect of over 65% in size
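Per well, imaged GFP fluorescence of HEPG2 CAGA-GFP cells gives the signal; cells get compound, then TGF-beta (500 pg/mL final), 18 h at 37 degrees C; %Activity versus -TGF-beta and +DMSO controls.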
* = called active by the depositor; i = inactive; ? = inconclusive; · = no result given; [ ] = remark or other dose. Hits are enriched below; roughly 2.2% of the tested compounds scored in any of these assays. Unless noted, the call rests on the fitted dose curve; in most records, active means well fitted curve in the direction sought with a large enough effect; inconclusive means small, poorly fitted or top-dose-only effect, or another doubt; inactive means no such curve, though single readings can be large; an effect the other way counts as inactive or inconclusive.

SMILES	ATXN2 expr inh	IDH1 R132H inh	HepG2 viability	LDHA inh	S2 tox	TGFb SMAD3 inh
Cc1ccccc1C(=O)N1CCN(c2ccc(NC(=O)c3ccco3)cc2Cl)CC1	32µM*	6%	-20%	-5	?	?
CC(C)(C)CC(C)(C)N=C1Nc2ccc(Cl)cc2N[C@]12C[C@H]1CCCC(=O)N3CC[C@@H](C2)[C@@H]13	·	·	8.9µM*	·	·	?
COc1ccc(S(=O)(=O)N2CCC(C(=O)N3CCN(C)CC3)CC2)cc1Cl	0%	-3%	-17%	-8	i	-16%
Cc1ccc(Nc2c(-c3ccccn3)nc3cccc(C)n23)cc1	6.3µM*	0%	-36%	-1	?	?
C=C1[C@@H](O)[C@H](CC(C)C)N(Cc2ccccc2Br)S1(=O)=O	-28%	17%	10µM*	-2	·	8.9µM*
O=C(CSc1c2c(nc3cc(Cl)ccc13)CCCC2)Nc1nc2ccccc2s1	·	·	·	2	·	·
CN(N=Nc1ccc([N+](=O)[O-])cc1)c1ccccc1	·	6%	-11%	-1	?	0%
O=C(Nc1cccc([N+](=O)[O-])c1)Nc1cnccn1	0%	-4%	1%	-1	i	-5%
C=CC[C@@H](CC(=O)N(CCO)Cc1ccccc1)C(=O)N[C@H](COC(=O)[C@@H](CC=C)Cc1ccc(F)cc1)c1ccccc1	?	4%	-26%	1	22µM*	?
Cc1ccc(C(=O)CSc2nnc(COc3ccccc3)o2)cc1	-6%	12%	6.3µM*	-1	i	-5%
Cc1c(C(=O)N/N=C/c2ccc(-c3ccccc3[N+](=O)[O-])o2)sc(N)c1C#N	-20%	13%	-39%	13	i	5µM*
Cc1ccc(/C=N/Nc2ccnc3cc(Cl)ccc23)c(C)c1	35µM*	-6%	14µM*	-11	?	?
CC(Sc1nnc2c(n1)[nH]c1ccccc12)C(=O)N(C)C1CCCCC1 (centres undefined)	?	-10%	-33%	0	?	?
O=C(O)CNS(=O)(=O)c1ccc(Oc2ccccc2Cl)cc1	·	·	·	2	·	·
COc1ccc(CNC(=O)C(=O)Nc2ccc(C)cc2C)cc1	·	·	·	-31*	·	·
COc1cc(C2c3c(-c4ccccc4O)n[nH]c3C(=O)N2CCO)ccc1OCC(C)C (centres undefined)	·	-27%	-40%	-1	·	?
CCOc1ccccc1N(C(=O)c1snc(C(N)=O)c1N)C(C(=O)NCCC(C)C)c1ccco1 (centres undefined)	-5%	-19%	0%	-4	i	-9%
Oc1ccccc1CN1CCCN(Cc2ccccc2O)C1	-24%	-12%	-41%	-3	?	29%
Cn1nc(C(C)(C)C)cc1NC(=O)Nc1cc(Cl)cc(Cl)c1	-37%	5%	16µM*	7	i	?
COc1cccc(/C=N/NC(=O)CO/N=C(\C)c2cccs2)c1OC	2%	5%	-5%	-3	i	0%
CCOc1ccc(S(=O)(=O)N2CCN(C(=O)Cc3n[nH]c(=O)c4ccccc34)CC2)cc1	3%	9%	-3%	4	i	-10%
CN(CCCC(=O)O)c1ccc(N=Nc2ccc([N+](=O)[O-])cc2)cc1	·	11%	-27%	4	14µM*	-3%
CC(=O)Nc1cc(-c2ccccc2F)cn2c(-c3ccccc3)cnc12	4%	·	-33%	4	?	-14%
C=CCn1c(COc2cccc(C)c2C)nnc1SCC(=O)N1CCN(c2ccccc2)CC1	?	3%	-69%	3	i	4.5µM*
CCCCC(=O)/C=C/n1c(=S)oc2ccccc21	?	0%	-58%	-6	?	5µM*
SMILES	ATXN2 expr inh	IDH1 R132H inh	HepG2 viability	LDHA inh	S2 tox	TGFb SMAD3 inh
COc1ccc(N(CC(=O)Nc2cc(C)ccc2C)S(=O)(=O)c2c(C)noc2C)cc1	-10%	-6%	1%	-5	i	-18%
Cc1ccc2[nH]cc(S(=O)(=O)c3ccc(C)c(C)c3)c(=O)c2c1	8%	1%	-3%	-12	i	0%
Cc1nc2ccccc2nc1OCc1cccc(Cl)c1	-5%	2%	-43%	-7	i	11µM*
CCOc1ccc(C(=O)Nc2nnc(SCC(=O)NCC3CCCO3)s2)cc1 (centres undefined)	?	-16%	-16%	-19	?	-8%
C#CCOCCOCCOCCNc1nc(N2CCN(C(=O)CCCCCCCCCCNC(=O)[C@H](CCCCN)n3cc(C)nn3)CC2)nc(N2CCN(C(=O)CCCCCCCCCCNC(=O)[C@H](CCCN=C(N)N)n3cc(C[C@@H](C)CC)nn3)CC2)n1	?	-2%[38.3 µM]	-101%	0	?	?
COC(=O)c1ccsc1NC(=O)c1cccc(OC)c1	-13%	4%	-3%	5	·	11%
C(=N\Nc1nc(-c2ccccn2)nc2ccccc12)/c1ccccc1	·	·	-35%	0	·	1.8µM*
O=C(NCc1ccco1)c1ccccc1-c1nc(-c2ccccc2)no1	3%	2%	2µM*	-6	i	-19%
C#CCOCCOCCOCCNc1nc(N2CCN(C(=O)CCCCCCCCCCNC(=O)Cn3cc(C[C@@H](C)O)nn3)CC2)nc(N2CCN(C(=O)CCCCCCCCCCNC(=O)[C@@H]([C@H](C)CC)n3cc(CCCCCN)nn3)CC2)n1	20µM*	5%[38.3 µM]	-113%	7	·	10µM*
Cn1c(NCCN2CCCC2)nc2cc(-c3cccc(C(F)(F)F)c3)sc2c1=O	?	·	-87%	-8	?	?
O=C(NCCN1CCN(C(=O)c2cccc(Br)c2)CC1)C(=O)NCc1ccccc1	-7%	0%	-19%	-10	i	3%
CCOc1cnn(-c2cc(Oc3ccc(C)cc3)ncn2)c(=O)c1Cl	3%	13%	3%	-1	i	-6%
O=C(NCCCN1CCN(c2ccccc2F)CC1)c1nnc(Cc2ccc(Cl)cc2Cl)o1	·	10%	-62%	4	·	11µM*
CC1(C)CC(=O)C2=C(C1)NC1=C(C(=O)c3ccccc31)C2c1ccccc1 (centres undefined)	3%	-1%	-8%	-3	?	-14%
Cc1cc(Cl)ccc1NC(=O)CN1C(=O)COc2ccc(S(=O)(=O)Nc3ccccc3)cc21	-9%	3%	-19%	4	?	14µM*
O=S(=O)(c1ccc(OCC(O)CNC23CC4CC(CC(C4)C2)C3)c(Cl)c1)N1CCOCC1 (centres undefined)	?	-8%	13µM*	-4	?	?
CCCCn1c(N)c(N(CC(C)C)C(=O)c2oc3ccc(Br)cc3c2C)c(=O)[nH]c1=O	1%	-7%	-19%	-6	i	-29%
Cc1noc(C)c1NC(=O)N(C)C[C@@H]1Oc2cc(Br)ccc2S(=O)(=O)N([C@H](C)CO)C[C@@H]1C	8%	1%	-1%	-12	i	9%
